A selection: hits, their analogues and other compounds. The true share with any hit is near 9.9%.
Tau ThT inhib – tau fibrillization inhibition (ThT binding); Potency, µM (top dose mostly 57.4 µM), hits mostly inhibitors; 270,000 compounds, 2.1% hits; P10636; recombinant tau K18 P301L, heparin-induced fibrillization, ThT fluorescence; active means well fitted curve in the direction sought with a large enough effect; inconclusive means small, poorly fitted or top-dose-only effect, or another doubt; inactive means no such curve, though single readings can be large; an effect the other way counts as inactive or inconclusive; further: nearly all actives have a fitted effect of over 55% in size
Target sequence (P10636 561-689 P618L limits assumed): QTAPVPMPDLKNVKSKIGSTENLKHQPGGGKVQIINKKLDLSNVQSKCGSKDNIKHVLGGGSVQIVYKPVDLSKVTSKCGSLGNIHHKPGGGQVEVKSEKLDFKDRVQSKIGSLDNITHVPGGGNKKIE
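Heparin-induced (20 uM) aggregation of recombinant human K18 P301L tau, 15 uM unlabeled with 0.24 uM labeled, pH 7 acetate buffer, 6 hr at 37 C with compound. Fibrils quantified by 30 uM ThT fluorescence after 1 hr ambient incubation.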
Tau fluor counter – counter-screen for tau fibril formation inhibitors | Potency, µM (doses to about 57.7 µM) | 280,000 compounds, 0.93% hits | AID 1463 | tau K18 P301L (four-repeat tau fragment) Alexa594 fluorescence, heparin fibrillization; active means well fitted curve in the direction sought with a large enough effect; inconclusive means small, poorly fitted or top-dose-only effect, or another doubt; inactive means no such curve, though single readings can be large; an effect the other way counts as inactive or inconclusive; further: nearly all actives have a fitted effect of over 55% in size
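Human K18 P301L tau (15 uM unlabeled plus 0.24 uM Alexa 594-labeled, final) in 100 mM sodium acetate pH 7 was mixed with compound and 20 uM heparin and incubated 6 hr at 37 C.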
Tau fibril FP – inhibitors of human tau fibril formation; K18 P301L tau heparin fibrillization, Alexa594 FP, 6 h; P10636; Potency, µM (series often up to 57.7 µM), most hits filed as inhibitors; 280,000 compounds, 0.39% hits; active means well fitted curve in the direction sought with a large enough effect; inconclusive means small, poorly fitted or top-dose-only effect, or another doubt; inactive means no such curve, though single readings can be large; an effect the other way counts as inactive or inconclusive; further: nearly all actives have a fitted effect of over 55% in size
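Read-out: fluorescence polarization of Alexa 594-labeled tau (0.24 uM), 555 nm excitation, 632 nm emission. Mixtures held 15 uM unlabeled K18 P301L, compound and 20 uM heparin, pH 7 acetate buffer, incubated 6 hr at 37 C.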
ALDH1A1 inh – ALDH1A1 (human) enzyme inhibition | P00352 | AID 1030 | Potency, µM (series often up to 75.3 µM), most hits filed as inhibitors | Purified ALDH1A1, NADH fluorescence, propionaldehyde substrate | 220,000 compounds, 7.3% hits
KDM4E inh – inhibitors of human JMJD2E histone demethylase; B2RXH2; JMJD2E catalytic domain, FDH-coupled NADH fluorescence (FDH is formaldehyde dehydrogenase); Potency, µM (series often up to 57.1 µM), hits mostly inhibitors; 230,000 compounds, 1.6% hits; further: nearly all actives have a fitted effect of over 50% in size
Target sequence (B2RXH2 1-337 limits assumed): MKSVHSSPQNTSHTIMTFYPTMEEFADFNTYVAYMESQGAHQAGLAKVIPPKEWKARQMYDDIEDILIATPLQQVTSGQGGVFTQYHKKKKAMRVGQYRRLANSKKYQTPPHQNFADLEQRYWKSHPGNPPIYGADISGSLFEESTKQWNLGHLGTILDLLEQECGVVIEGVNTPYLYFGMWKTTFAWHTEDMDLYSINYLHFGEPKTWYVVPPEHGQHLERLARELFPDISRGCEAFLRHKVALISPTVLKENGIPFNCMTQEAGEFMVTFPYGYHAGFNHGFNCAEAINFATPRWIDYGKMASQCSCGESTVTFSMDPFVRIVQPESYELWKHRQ
HPGD inh – HPGD (human) dehydrogenase inhibition; P15428; purified HPGD, NADH fluorescence kinetic, PGE2 substrate; Potency, µM, usual class: inhibitors; 150,000 compounds, 4.3% hits
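20 nM HPGD preincubated 15 min at room temperature with compound in 50 mM Tris-HCl pH 8, 0.01% Tween 20. Started with 1 mM NAD+ and 30 uM prostaglandin E2; NADH fluorescence (360/450 nm) read 5 times over 30-s intervals, last minus first.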
A number is an active result; [ ] = another dose, or the depositor's remark. Unless noted, the call rests on the fitted dose curve; in most records, active means well fitted inhibition curve with a large enough effect (not every such curve was filed as active); inconclusive means small, poorly fitted or top-dose-only effect, or another doubt; inactive means no such curve, though single readings can be large or run the other way.

O=C(C1CCN(S(=O)(=O)c2cccc3nsnc23)CC1)N1CC=C(c2ccccc2)CC1 was read as Tau ThT inhib inconclusive, Tau fluor counter inactive, Tau fibril FP inactive, ALDH1A1 inh inconclusive, KDM4E inh inactive and HPGD inh inactive.
`Cc1ccsc1/C=N/n1c(-c2ccco2)n[nH]c1=S` gave Tau ThT inhib inactive, Tau fluor counter inactive, Tau fibril FP inactive, ALDH1A1 inh 14µM, KDM4E inh inactive and HPGD inh 14µM.
COCCN(C(=O)CCc1ccccc1OC)c1nnc(-c2cccnc2)s1 was read as Tau ThT inhib inactive, Tau fluor counter inactive, Tau fibril FP inactive, ALDH1A1 inh inactive and KDM4E inh inconclusive.
Screening CCOC(=O)c1sc(NC(=O)CSc2nc3ccccc3s2)c(C(=O)OCC)c1C returned Tau ThT inhib inactive, Tau fluor counter inactive, Tau fibril FP inactive, ALDH1A1 inh inactive, KDM4E inh inactive and HPGD inh inactive.
`COc1cc(/C=C/C(=O)c2cccc([N+](=O)[O-])c2)cc(OC)c1OC` gave Tau ThT inhib inconclusive, Tau fluor counter inconclusive, Tau fibril FP inactive, ALDH1A1 inh 25.1µM, KDM4E inh inactive and HPGD inh inactive.
For COc1ccccc1NC(=O)CSc1nnc(NC(=O)Nc2ccc(C)cc2)s1 the results were Tau ThT inhib inactive, Tau fluor counter inconclusive and Tau fibril FP 15.8µM.
For Cc1noc(C)c1C(=O)N1CCCc2ccccc21 the results were Tau ThT inhib inactive, Tau fluor counter inactive, Tau fibril FP inactive, ALDH1A1 inh 25µM, KDM4E inh inactive and HPGD inh inactive.
Screening COc1ccccc1CNC(=O)c1ccc(N2CCCC2)c(NC(=O)NCc2ccc(F)cc2)c1 returned Tau ThT inhib inactive, Tau fluor counter inactive and Tau fibril FP inactive.
Screening CN(C)CCCNc1cc(O)c2c(c1O)C(=O)c1ccccc1C2=O returned ALDH1A1 inh inactive[13.5 µM] and HPGD inh inactive.
`O=C(O)c1cnc(-c2ccccc2)nc1Sc1ccc(Cl)cc1Cl` gave Tau ThT inhib inactive, Tau fluor counter inactive, Tau fibril FP inactive, ALDH1A1 inh inactive, KDM4E inh inactive and HPGD inh inactive.
CCN(CCN(C)C)C(=O)c1ccc2c(c1NCCO)C(=O)c1ccccc1C2=O was read as Tau ThT inhib inconclusive, Tau fluor counter inactive, Tau fibril FP inactive, ALDH1A1 inh 14µM and KDM4E inh inconclusive.
`O=C(CSc1nnnn1-c1ccccc1)NCc1cccs1` gave Tau ThT inhib inactive, Tau fluor counter inactive, Tau fibril FP inactive, ALDH1A1 inh inactive, KDM4E inh inactive and HPGD inh inactive.
`COCCNC(=O)Cn1cc(C(=S)N2CCOCC2)c2ccccc21` gave Tau ThT inhib inactive, Tau fluor counter inactive, Tau fibril FP inactive, ALDH1A1 inh 32µM and KDM4E inh inactive.
For O=C(Nc1ccccc1F)c1ccc(-n2cncn2)nc1 the results were Tau ThT inhib inactive, Tau fluor counter inactive, Tau fibril FP inactive, ALDH1A1 inh inactive and KDM4E inh inactive.
Screening Cc1ccccc1C(=O)Nc1nncs1 returned Tau ThT inhib inactive, Tau fluor counter inactive, Tau fibril FP inactive, ALDH1A1 inh inactive, KDM4E inh inactive and HPGD inh inactive.
Cn1cc(C=O)c2cc(F)ccc21 was read as Tau ThT inhib inactive, Tau fluor counter inactive, Tau fibril FP inactive, ALDH1A1 inh 2.2µM and KDM4E inh inconclusive.
`CCOc1ccc(/C=C/C(=O)Nc2ccc3nc(N(CC)CC)cc(C)c3c2)cc1OC` gave Tau ThT inhib 7.08µM, Tau fluor counter inconclusive and Tau fibril FP inconclusive.
CCCN1C(=O)/C(=C/c2ccc(C)s2)NC1=S was read as Tau ThT inhib inconclusive, Tau fluor counter inconclusive, Tau fibril FP inactive, ALDH1A1 inh 8.9µM, KDM4E inh inactive and HPGD inh inactive.
CCc1nc(Nc2ccc(N3CCN(C(C)=O)CC3)cc2)c2oc3ccccc3c2n1 was read as Tau ThT inhib 13µM, Tau fluor counter inconclusive, Tau fibril FP inactive, ALDH1A1 inh inconclusive and KDM4E inh inconclusive.
For COc1ccccc1Nc1nc(N)nc(CN2CCC(Cc3ccccc3)CC2)n1 the results were Tau ThT inhib inactive, Tau fluor counter inactive, Tau fibril FP inactive, ALDH1A1 inh 13µM, KDM4E inh inactive and HPGD inh inconclusive.
Cc1cccc(N2CCN(C(=O)C3CCN(Cc4nc(-c5ccc(Cl)cc5)oc4C)CC3)CC2)c1C was read as Tau ThT inhib inactive, Tau fluor counter inactive and Tau fibril FP inactive.
Cc1ccccc1CNS(=O)(=O)c1ccccc1[N+](=O)[O-] was read as Tau ThT inhib inactive, Tau fluor counter inactive, Tau fibril FP inactive, ALDH1A1 inh inconclusive and KDM4E inh inactive.
For Cc1ccc2oc(-c3cc(NC(=O)c4ccco4)ccc3Cl)nc2c1 the results were Tau ThT inhib inactive, Tau fluor counter inconclusive and Tau fibril FP inconclusive.
CC(=O)C(Sc1nn(C)c(=S)s1)C(=O)Nc1ccccc1 (stereo unspecified) was read as Tau ThT inhib inconclusive, Tau fluor counter inactive, Tau fibril FP inconclusive, ALDH1A1 inh 4.47µM, KDM4E inh inconclusive and HPGD inh inconclusive.
Screening COC(=O)C1=C(C)N(Cc2ccccc2)C2=C(C(=O)c3ccccc3)C(c3ccccc3)[C@@](O)(C(=O)OC)C(=O)N2C1c1ccccc1 (stereo partly specified) returned Tau ThT inhib inconclusive, Tau fluor counter inactive[11.6 µM], Tau fibril FP inactive[11.6 µM] and ALDH1A1 inh inactive[13.5 µM].
Screening COCCCNC(=O)N1CCN(c2nnc(C)c3c(C)n(-c4ccc(Cl)cc4)nc23)CC1 returned Tau ThT inhib inactive, Tau fluor counter inactive and Tau fibril FP inactive.
For Cc1ccc(SCC(=O)NC(C)(C)C)cc1 the results were Tau ThT inhib inactive, Tau fluor counter inactive, Tau fibril FP inactive, ALDH1A1 inh inactive, KDM4E inh inactive and HPGD inh inactive.
`Nc1nc(-c2c(Cl)cccc2Cl)no1` gave Tau ThT inhib inactive, Tau fluor counter inactive, Tau fibril FP inactive, ALDH1A1 inh inactive and KDM4E inh inactive.
Cc1cccc(CCNC(=O)C2CCC(CNS(=O)(=O)c3c(C)cc(C)cc3C)CC2)c1 (stereo unspecified) was read as Tau ThT inhib inactive, Tau fluor counter inactive and Tau fibril FP inactive.

Compound activity: PubChem BioAssay, National Center for Advancing Translational Sciences (NCATS)
